Measured values reported in PubChem BioAssay (NCI).
This is part of a sample that, as a whole, favours compounds with a hit. Of some 79,000 tested, about 15% had one in any assay. Cut-off read from the data, not from the text of the source: active = growth inhibition above about 70%; inactive = the rest.

Columns and labels:
[1] = NCI Yeast Anticancer Drug Screen. Data for the rad50 strain (AID 155);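 note: 0% = growth of vehicle-only cultures of the same strain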; settings: S. cerevisiae rad50 strain growth inhibition; at 50.0 µM; hits give high values
Summary of the method: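 A DNA repair-deficient yeast mutant serves as the test organism; compound-induced growth inhibition is calculated against vehicle-treated cells.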

[2] = NCI Yeast Anticancer Drug Screen. Data for the mec2-1 strain (AID 157); settings: S. cerevisiae mec2-1 strain, at 50.0 µM, hits give high values
Summary of the method: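 Using mec2-1 yeast: add compound, measure growth, express inhibition versus vehicle-treated cultures.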

[3] = NCI Yeast Anticancer Drug Screen. Data for the sgs1 mgt1 strain (AID 161);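 note: 0% = growth of cultures given vehicle only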; settings: S. cerevisiae sgs1 mgt1 strain, at 50.0 µM, hits give high values
Summary of the method: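 Yeast cells carrying a defined DNA-repair defect were exposed to test compounds. Growth inhibition was measured relative to vehicle-treated controls.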

[4] = NCI Yeast Anticancer Drug Screen. Data for the cln2 rad14 strain (AID 165);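 note: 0% = growth equal to vehicle treated cultures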; settings: S. cerevisiae cln2 rad14 strain, at 50.0 µM, hits give high values
Summary of the method: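 Yeast strain cln2 rad14, bearing defects in cell cycle control and DNA repair, serves as the test system; values reflect growth inhibition compared with vehicle.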

[5] = NCI Yeast Anticancer Drug Screen. Data for the bub3 strain (AID 167); settings: S. cerevisiae bub3 mutant strain, at 50.0 µM, hits give high values
Summary of the method: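 Inhibition values come from growth of compound-treated mutant yeast normalised to vehicle-treated controls.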

[6] = NCI Yeast Anticancer Drug Screen. Data for the mlh1 rad18 strain (AID 175); settings: S. cerevisiae mlh1 rad18 strain growth inhibition; at 50.0 µM; hits give high values
Summary of the method: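 Steps: expose repair-defective yeast to compound; measure growth; express inhibition against vehicle-treated controls.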

Measured: growth inhibition

CC(NC(=O)c1ccccc1)C1CCCCC1 (stereo not given)
inactive: [1] -5.2% | [2] -1.85% | [3] -1.4% | [4] -49.8% | [5] -12.7% | [6] 0.75%

O/N=C1/CCCc2nonc21
inactive: [1] -18.6% | [2] -3.15% | [3] -0.3% | [4] 4.35% | [5] -8.2% | [6] -6.5%

CCCCC1CCC2CCCCC2C1 (stereo not given)
inactive: [1] 3.4% | [2] -2.5% | [3] -8.05% | [4] -18.1% | [5] -11.2% | [6] 8%

O=C(C1C2C=CC(C2)C1C(=O)N1CCCCC1)N1CCCCC1 (stereo not given)
inactive: [1] 2.5% | [2] 25.4% | [3] 13.2% | [4] -1.8% | [5] 12.3% | [6] 11.5%

COc1ccc(N2C(=O)C(C)SC23C(=O)Nc2ccccc23)cc1 (stereo not given)
inactive: [1] 13.6% | [2] 20.4% | [3] 5.75% | [4] 2.5% | [5] 4.75% | [6] 18.8%

c1ccc(N2CCN(CCCN3CCc4c([nH]c5ccccc45)C3c3cccnc3)CC2)cc1 (stereo not given)
inactive: [1] -5.55% | [2] -18.1% | [3] -18.8% | [4] 14.1% | [5] -7.9% | [6] -1.8%

O=C1CS[C@@H]2C(=O)CCCC2C1 (stereo not given in full)
inactive: [1] -16% | [2] 17.6% | [3] -1.8% | [4] -7.25% | [5] -3.4% | [6] -4.4%

COc1cc(C(=O)O)cc(O)c1OC
inactive: [1] 4.95% | [2] -4.5% | [3] -2.85% | [4] -6.25% | [5] 2.4% | [6] 8.45%

O=C(OC(c1ccccc1)c1ccccc1)c1ccccc1C(=O)c1ccccc1
inactive: [1] -18.6% | [2] -15.1% | [3] -21% | [4] -16.6% | [5] -3.25% | [6] -36.1%

c1ccc(-c2cc(-c3ccccc3)c(-c3ccccc3)c(-c3ccccc3)c2)cc1
inactive: [1] 32.1% | [2] 10.1% | [3] 19.4% | [4] 12.4% | [5] -4.1% | [6] 13%

Cc1nn(C)c(=O)c2nn(-c3ccccc3)c(C)c12
inactive: [1] 19.6% | [2] 3.4% | [3] 14.8% | [4] 14.3% | [5] 20.8% | [6] 1.25%

Nc1ncnc2nc(I)[nH]c12
inactive: [1] -1.45% | [2] 1.25% | [3] -4.55% | [4] -6.75% | [5] 26.7% | [6] 7.3%

O=COCCOC=O
inactive: [1] 19.9% | [2] 5.55% | [3] -23.6% | [4] 20.6% | [5] 10.2% | [6] 14.2%

O=C(O)C(C(=O)O)C1CCCCC1
inactive: [1] -14.6% | [2] -20.6% | [3] -20.6% | [4] -0.95% | [5] -6.5% | [6] -15.8%

CC(=O)N=C1N(/C=C2\C(=O)Oc3ccccc3C2=O)C(=O)/C(=C/c2ccc3c(c2)OCO3)N1C
inactive: [1] 21.6% | [2] -5.55% | [3] 5.25% | [4] 9.4% | [5] -6.35% | [6] 10.5%

CN(C)Cc1cc(C(=O)/C=C/c2ccc(Cl)cc2)cc(CN(C)C)c1O
inactive: [1] -27.6% | [2] -22.1% | [3] -20.9% | [4] -44.2% | [5] 1.2% | [6] -18.1%

CC(C)(C#N)CCCCC(N)=O
inactive: [1] -1.4% | [2] -13.4% | [3] -12.2% | [4] -6.1% | [5] -19.1% | [6] -10.7%

CC(O)C(O)C(O)C(O)C#N (stereo not given)
inactive: [1] 20.6% | [2] 18% | [3] 12.2% | [4] 11% | [5] 0.15% | [6] 10.1%

Brc1c(-c2ccccc2)oc2nc3ccccc3nc12
inactive: [1] 17.2% | [2] 0.2% | [3] 0.2% | [4] 7.45% | [5] 12.6% | [6] 3.8%

COc1ccc(/C=N/N=C/c2ccc(OC)cc2)cc1
inactive: [1] 22.3% | [2] 0.7% | [3] -14.1% | [4] -34.5% | [5] -19.8% | [6] 17.8%
